Source: PubChem BioAssay (National Center for Advancing Translational Sciences (NCATS))
Most compounds without a hit are left out; they make up all but 1.7% or so of the library.
GLP-1R agonist = activates the human GLP-1 receptor. Potency, µM (titrated, usually from 45.6 µM), most hits filed as activators. P43220. 380,000 tested, 0.007% active. HEK293 GLP-1R CRE-luciferase, luminescence, 4-6 h; cells express a hypersensitive GLP-1R form. AID 624172
PTHR1 agonist = activates the human parathyroid hormone receptor PTHR1. HEK293 GP2 PTHR1 cells, GloSensor cAMP luminescence, 1 h. 410,000 tested, 0.075% active. Q03431. Potency, µM (titrated, usually from 115 µM), usual class: activators. AID 743266; further: nearly all actives have a fitted effect of over 55% in size
Target sequence (Q03431 whole entry, looked up): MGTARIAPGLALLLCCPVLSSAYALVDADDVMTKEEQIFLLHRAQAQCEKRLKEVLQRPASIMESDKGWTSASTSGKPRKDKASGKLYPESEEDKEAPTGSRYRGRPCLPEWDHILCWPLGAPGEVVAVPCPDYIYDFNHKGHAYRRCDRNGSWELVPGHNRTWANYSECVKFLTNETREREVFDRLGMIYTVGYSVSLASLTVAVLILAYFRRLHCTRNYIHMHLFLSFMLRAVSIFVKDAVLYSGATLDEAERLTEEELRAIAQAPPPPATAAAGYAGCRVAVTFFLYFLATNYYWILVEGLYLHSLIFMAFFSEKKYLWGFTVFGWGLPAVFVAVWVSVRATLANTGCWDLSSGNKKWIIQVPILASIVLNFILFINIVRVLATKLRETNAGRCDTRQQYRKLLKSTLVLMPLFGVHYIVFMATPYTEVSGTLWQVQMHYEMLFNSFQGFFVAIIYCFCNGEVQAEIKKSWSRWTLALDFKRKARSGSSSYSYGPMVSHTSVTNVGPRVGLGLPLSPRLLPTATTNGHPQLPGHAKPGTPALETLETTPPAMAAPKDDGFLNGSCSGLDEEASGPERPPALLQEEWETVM
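HEK-293-derived GP2 cells expressing PTHR1 and a GloSensor cAMP reporter, 3,000/well, plated overnight, given luciferin plus IBMX (each 0.5 mM as added) for 1 h at 37 °C, then compound for 1 h at 37 °C. Luminescence was read after 15 min at room temperature.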
RGS4 inh = blocks human RGS4-accelerated GTP hydrolysis; 390,000 tested, 0.039% active; Potency, µM (titrated, usually from 114 µM), hits mostly inhibitors; Transcreener GDP fluorescence polarization, RGS4-accelerated GTP hydrolysis; AID 504845; further: nearly all actives have a fitted effect of over 75% in size
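MLSMR compounds (23 nl, pin-transferred) preincubated 10 min at room temperature with a 500nM (2x) first reagent, then RGS4 at 900nM (2x) plus Transcreener GDP mix added; fluorescence polarization (620/688 nm) read before and after 90 min at 30 °C.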
GLP1R inv ag = GLP-1 receptor (human) inverse agonism; P43220; AID 624417; Potency, µM (doses to about 38.3 µM), usual class: inhibitors; HEK293 GLP-1R CRE-luciferase, luminescence, 24 h; GLP-1R form is constitutively active; 410,000 tested, 1.6% active; further: nearly all actives have a fitted effect of over 55% in size
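Using stably transfected HEK293 (constitutively active GLP-1R, cAMP-luciferase reporter), compounds were incubated 24 hr and luciferase measured by luminescence.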
HEK293 tox = cytotoxicity counter-screen for GLP-1 receptor inverse agonists. HEK293 cAMP-luciferase reporter cells, luminescence, 24 h. Potency, µM (titrated, usually from 38.3 µM), hits mostly inhibitors. AID 624418. 410,000 tested, 0.13% active;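 further: loss of luciferase light is scored as toxicity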
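Here, cytotoxicity is scored as loss of luminescence. The MLSMR collection was tested on cells seeded in medium containing 10% Nu serum, with a 24 hr compound exposure preceded by 12 hours of culture.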
Hits are given with their value; 0 = inactive; ? = inconclusive; - = no result given; [ ] = dose if it differs, or a comment. The call rests on the fitted dose curve; in most records, active means well fitted curve in the direction sought with a large enough effect; inconclusive means small, poorly fitted or top-dose-only effect, or another doubt; inactive means no such curve, though single readings can be large; an effect the other way counts as inactive or inconclusive.

SMILES | GLP-1R agonist | PTHR1 agonist | RGS4 inh | GLP1R inv ag | HEK293 tox
CCOc1cccc(C2c3[nH]c4ccccc4c3CCN2C(=O)c2ccccc2F)c1 (stereo not given) | - | 0 | 0 | 5.6µM | 0
O=C(C[C@H]1C(=O)N(CCc2ccccc2)C[C@@H]1Cc1ccccc1)Nc1ccc(Br)cc1 | 0 | 0 | - | 7.9µM | 0
CCOc1ccc(CCNC(=O)CCOc2cc(C)ccc2C)cc1OCC | 0 | 0 | 0 | ? | 0
O[C@@H]1C[C@H](c2ccc(Cl)cc2)N(CC2CCCCC2)C[C@H]1n1cc(C2CC2)nn1 | 0 | 0 | - | 0 | 0
C[C@@H]1CCCCO[C@H](CN(C)Cc2ccc3c(c2)OCO3)[C@H](C)CN([C@@H](C)CO)C(=O)c2cc(NC(=O)c3ccccc3)ccc2O1 | 0 | 0 | - | ? | 0
Cc1ccc(C)c(OCC(O)CN2CCc3ccccc3C2)c1C (stereo not given) | 0 | 0 | 0 | 8.9µM | 0
Cc1ccc(NC(=O)C(NC2CCCc3ccccc32)c2ccccc2)cc1Cl (stereo not given) | 0 | 0 | 0 | ? | 0
CC(C)c1ccc(N2C(=O)CS(=O)(=O)C23C(=O)N(Cc2cccc(F)c2)c2ccccc23)cc1 (stereo not given) | 0 | 0 | 0 | 0 | 0
O=C(c1cc2sccc2n1Cc1ccc(F)cc1)N1CCN(c2nc3ccccc3s2)CC1 | 0 | 0 | 0 | 4.47µM | 0
CCCCn1nnc(NC(=O)COc2cc(C)ccc2C(C)C)n1 | 0 | 0 | 0 | 7.9µM | 0
O=[N+]([O-])c1cccc(C=NN=C2c3ccccc3-c3ccccc32)c1 | 0 | 0 | ? | 0 | 0
CCCCCC[n+]1c(-c2ccccc2)csc1Nc1ccccc1 | 0 | 0 | 0 | 2.2µM | 0
Cc1cccc(C(=O)NCc2cn3cccc(C)c3n2)c1 | - | 0 | 0 | 0 | 0
O=c1c2c(nc(NCCO)n1CC1CCCCC1)-c1ccccc1CC21CCCC1 | 0 | 0 | 0 | 4µM | ?
Cc1noc(C)c1COc1ccccc1C(=O)N(C)CC(=O)Nc1ccc(Cl)c(Cl)c1 | 0 | 0 | 0 | 10µM | 0
CN1/C(=C\C=C(/C#N)C(=O)Nc2ccc(Cl)cc2)C(C)(C)c2ccccc21 | 0 | 0 | 0 | 0 | 0
Cc1cc(N2CCOCC2)n2ncc(-c3ccccc3Cl)c2n1 | 0 | 0 | 0 | 0 | 0
COc1ccccc1OCC(=O)N/N=C1\CCCCc2ccccc21 | 0 | 0 | 0 | 10µM | 0
CCCC[C@@H](CN[C@H](C)CNC)NCC1CCC(C(C)(C)C)CC1 (stereo not given in full) | 0 | 0 | 0 | 11µM | ?
COc1ccccc1NC(=O)Nc1ccc(S(=O)(=O)Nc2onc(C)c2C)cc1 | 0 | 0 | 0 | 0 | 0
Cc1cc(C)cc(N2C(=O)CSC23C(=O)N(Cc2c(F)cccc2Cl)c2ccccc23)c1 (stereo not given) | 0 | 0 | 0 | 0 | 0
COc1cccc(CNC(=O)CN(C)S(=O)(=O)c2ccc(Br)s2)c1 | 0 | 0 | 0 | ? | 0
CCN(CC(=O)NC1CCS(=O)(=O)C1)S(=O)(=O)c1cc(Br)ccc1Br (stereo not given) | 0 | 0 | 0 | 0 | 0
N/C(Cc1cccc2ccccc12)=N\OC(=O)c1ccccc1F | 0 | 0 | 0 | 0 | 0
O=C(C1CCCCC1)N(Cc1cccnc1)c1nc2ccc(F)cc2s1 | - | 0 | 0 | 11µM | 0
SMILES | GLP-1R agonist | PTHR1 agonist | RGS4 inh | GLP1R inv ag | HEK293 tox
CCCCN1C(C(=O)c2ccccc2)=C(OC(=O)CC)c2ccccc2S1(=O)=O | - | 0 | 0 | ? | 0
CC1CCN(S(=O)(=O)c2ccc3c(c2)CCC(=O)N3CC(=O)Nc2cccc(C#N)c2)CC1 | - | 0 | 0 | 0 | 0
CC(C)(c1ccccc1)c1ccc(OCC2CO2)cc1 (stereo not given) | 0 | 0 | 0 | 0 | 0
Cc1ccc(/C=C/C(=O)Nc2ccc([N+](=O)[O-])cc2)o1 | 0 | 0 | 0 | 0 | 0
O=C(Nc1ccc(Oc2cccc(C(F)(F)F)c2)nc1)c1ccco1 | 0 | 0 | 0 | ? | 0
C=CCn1c(SC(C)C(=O)c2c(N)n(C)c(=O)n(C)c2=O)nnc1-c1ccoc1C (stereo not given) | 0 | 0 | 0 | 0 | 0
CC(C)(C)OC(=O)N1CCC(c2c(C(=O)NCC3CCN(C4CCCC4)C3)cnn2-c2cccc(Cl)c2)CC1 (stereo not given) | 0 | 0 | 0 | 13µM | ?
C[C@@H]1CN([C@@H](C)CO)C(=O)CCCn2cc(nn2)CO[C@H]1CN(C)S(=O)(=O)c1ccccc1C#N | 0 | 0 | - | 0 | 0
CCC(=O)Nc1cccc(-c2ccc(N3CCC(C)CC3)nn2)c1 | 0 | 0 | 0 | 0 | 0
CCc1cc2c(COC(=O)c3cccc(NS(C)(=O)=O)c3)cc(=O)oc2cc1O | 0 | 0 | 0 | 3.98µM | 0
Cc1cccc(-c2nc3scc(CCNS(=O)(=O)c4c(C)noc4C)n3n2)c1 | - | 0 | 0 | 0 | 0
O=C(CN(Cc1ccc(Cl)c(Cl)c1)S(=O)(=O)c1ccccc1)N/N=C\c1ccc2c(c1)OCO2 | 0 | 0 | 0 | 2.2µM | 0
CCN(CC)c1ccc(S(=O)(=O)Nc2cc(Cl)ccc2Cl)cc1NC(=S)NC(=O)C1CCCC1 | 0 | 0 | 0 | 5µM | 0
Fc1ccc(C2CC(c3ccco3)=NN2c2ccccc2)cc1 (stereo not given) | 0 | 0 | 0 | 6.3µM | 0
CCCN(CCC)CCCNC(=O)c1cc2c(=O)n(C)c3ccccc3c2s1 | - | 0 | 0 | 0 | 0
Clc1ccc(OCCN2CCOCC2)cc1Cl | 0 | 0 | 0 | 0 | 0
CCC(=O)Nc1ccc(-c2ccc(N3CCC(C)CC3)nn2)cc1 | 0 | 0 | 0 | 7.94µM | 0
CCOC(=O)c1nnn(-c2nonc2N)c1COc1cc(C)c(Cl)c(C)c1 | 0 | 0 | 0[11.4 µM] | 8.9µM | 0
CC1=C(C(=O)N2CCCCCC2)CC(CC(=O)NCCCCc2ccccc2)C(=O)N1CCC1=CCCCC1 (stereo not given) | 0 | 0 | - | ? | 0
COc1cc2nc(N3CCN(c4cc(C)ccc4C)CC3)nc(N)c2cc1OC | 0 | 0 | 0 | 5µM | ?
O=S(=O)(NC1c2cccc3cccc(c23)C1N1CCNCC1)c1ccccc1 (stereo not given) | 0 | 0 | 0 | 10µM | 0
Cc1ccccc1C(=O)Nc1ccnn1C1CCN(Cc2c(C)n(C)c3ccccc23)CC1 | 0 | 0 | 0 | 11µM | 0
Cc1ccc(S(=O)(=O)N2CCN(C)CC2)cc1[N+](=O)[O-] | 0 | 0 | 0 | 0 | 0
CCCC(O)(c1ccc(Cl)cc1)C(CN1CCOCC1)c1ccc(Cl)cc1 (stereo not given) | 0 | 0 | 0 | ? | 0
CCN(CC)c1nc2c(S(=O)(=O)c3ccc(C)cc3)nnn2c2ccsc12 | - | 0 | 0 | 0 | 0
CC1CCCC(C)N1C(=O)CSc1nnc(C2CCCCC2)o1 (stereo not given) | 0 | 0 | 0 | 3.16µM | 0
CC[C@H](C)[C@H](NC(=O)[C@H](CO)NC(=O)[C@H](CC(N)=O)NC(=O)[C@H](CC(C)C)NC(=O)[C@H](Cc1ccc(O)cc1)NC(=O)[C@H](CCCCN)NC(=O)[C@H](CCCCN)NC(=O)[C@@H](NC(=O)[C@H](C)NC(=O)[C@H](CCSC)NC(=O)[C@H](CCC(N)=O)NC(=O)[C@H](CCCCN)NC(=O)[C@H](CCCNC(=N)N)NC(=O)[C@H](CC(C)C)NC(=O)[C@H](CCCNC(=N)N)NC(=O)[C@@H](NC(=O)[C@H](Cc1ccc(O)cc1)NC(=O)[C@H](CC(N)=O)NC(=O)[C@H](CC(=O)O)NC(=O)[C@@H](NC(=O)[C@H](Cc1ccccc1)NC(=O)[C@@H](NC(=O)[C@H](C)NC(=O)[C@H](CC(=O)O)NC(=O)[C@H](CO)NC(=O)[C@@H](N)Cc1c[nH]cn1)C(C)C)[C@@H](C)O)[C@@H](C)O)C(C)C)C(=O)N[C@@H](CC(C)C)C(=O)N[C@@H](CC(N)=O)C(=O)O | 0 | - | - | - | -
CN(C(=O)c1cccc(NC(=O)Cc2cccc([N+](=O)[O-])c2)c1)C1CCCC1 | 0 | 0 | 0 | ? | 0
